# PubChem BioAssay (NCI)
# Where “and” joins values, the source holds several entries; their conditions need not be identical. Identical values can stand only once. Compounds without any hit were thinned out: in the full panel of roughly 83,000, 20% have a hit.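 Note: values are percent growth. 100 is the growth of untreated cells, values between 100 and 0 indicate rising inhibition; between -100 and 0 indicates cell death.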 A number with no mark means an inactive call. Calls of active or inactive are those of the source.
# Tested on: EKVX NSCLC
# Test: NCI-60 one-dose screen, 48 h (100 = growth as untreated, 0 = no growth, -100 = all killed)
# Conditions: 1 µM
# Protocol: Growth inhibition of the EKVX human Non-Small Cell Lung tumor cell line is measured as a screen for anti-cancer activity. Cells are grown in 96 well plates and exposed to the test compound for 48 hours. Compounds are tested at a single concentration, which is 10^-5 M for most compounds. The reported endpoint is percent growth (GI% or GIPRCNT), where numbers from 0 - 100% represent growth inhibition, and numbers from -100% - 0 represent cell death. For example, a value of 40 represents 60% growth inhibition. A value of 0 means no net growth occurred over the course of the experiment. A value of -40 indicates 40% of cells at the beginning of the experiment died by the end of the experiment. A value of -100 means all cells are dead at the end of the experiment.
# NCI-60 Human Tumor Cell Lines Screen was performed using the standard one-dose NCI protocol, which is described in more detail at https://dtp.cancer.gov/discovery_development/nci-60/default.htm.
# Compounds with GIPRCNT values below 10 were considered active. Activity score was based on GIPRCNT using the following formula: […]
# Score is 0 for GIPRCNT values of 100 or above, 50 for GIPRCNT values of 0, and 100 for GIPRCNT values of -100.
row,Compound,growth
1,CC/C(=C(/c1ccc(O)cc1)c1ccc(OCCN(C)C(=O)COCCOCCNC(=O)Cc2ccc3c(c2)CN([C@@H]2CCC(=O)NC2=O)C3=O)cc1)c1ccccc1,99.4%

# Same assay, conditions: 10 µM
row,Compound,growth
1,CC/C(=C(/c1ccc(O)cc1)c1ccc(OCCN(C)C(=O)COCCOCCNC(=O)Cc2ccc3c(c2)CN([C@@H]2CCC(=O)NC2=O)C3=O)cc1)c1ccccc1,105%

# Same assay, conditions: 10 µM unless noted
row,Compound,growth
1,COc1ccc(N=Nc2c(N)nn3c(N)c(C#N)c(-c4ccccc4)nc23)cc1,38.9%
2,COc1cc(NC(=O)CSc2nnc(-c3ccc(-c4nc5ccc(Cl)cc5[nH]4)cc3)o2)cc(OC)c1OC,81.1%
3,CN(CCSSCCN1CCOCC1)C(=O)Oc1cc2c(c3ccccc13)[C@H](CCl)CN2C(=O)c1cc2cc(OCCCN3CCC3)ccc2[nH]1,-61.3% (active)
4,N#Cc1cc(-c2ccc3ncnc(N4CCc5cc(F)c(Cl)cc54)c3c2)cnc1N,24.6%
5,Cc1cc(Cl)ccc1NC(=O)Nc1ccc(-c2ccc3c(c2)NC(=O)/C3=C\c2ccc[nH]2)cc1,67.5%
6,Nc1ccc(-c2ccc3ncnc(N4CCc5cc(F)c(Cl)cc54)c3c2)cn1,-29.2% (active)
7,CCC(=O)c1cc(C(=O)OC)c2ccc3c4ccccc4ccc3n12,83.6%
8,O=C(N=Nc1c(O)[nH]c2ccc(Br)cc12)c1ccc2nc(-c3ccc(Cl)cc3)[nH]c2c1,-14.1% (active)
9,Cc1ccc2nc(COc3ccc(C(=O)NNC(=O)Nc4ccc(Cl)c(C(F)(F)F)c4)cc3)[nH]c2c1,77.3%
10,COc1cc(C2CC(c3ccc(S(=O)(=O)NCCNc4nc(N(C)C)nc(N5CCOCC5)n4)cc3)=Nc3c(N)nc(N)nc3N2)cc(OC)c1OC (stereo not given),75.4%
11,C/C(=N\Nc1ccc(S(N)(=O)=O)cc1)c1cnn(-c2cc(=O)[nH]c3ccc(Br)cc23)c1C,72.1%
12,Cc1ccc2c(c1)/C(=C/C(=O)c1cc3ccccc3oc1=O)C(=O)N2,78.2%
13,COc1ccc(NC(=O)CSc2nnc(-c3ccc(-c4nc5ccccc5[nH]4)cc3)o2)cc1,53.2%
14,O=C(CSc1nc2ccccc2c(=O)[nH]1)Nc1ccccc1C(=O)O,92.3%
15,CC(C)(C)c1ccc(OCc2nc3ccccc3n2-c2cccc(N)c2)cc1,45.5% and 96.8%
16,CC[C@@]12CC(C(=O)OC)=C3Nc4cc5c(cc4[C@@]34CCN(C[C@H]3O[C@H]31)[C@@H]24)[C@@H]1[C@H](O5)[C@@H](O)[C@@]2(CC)CC(C(=O)OC)=C3Nc4cc(O)ccc4[C@@]34CCN1[C@@H]24,-14.9% (active)
17,CN(C(=O)CN1C(=O)/C(=C/c2ccco2)SC1=S)C1CCS(=O)(=O)C1 (stereo not given),97.9%
18,N/C(=N\c1nc2ccccc2s1)NC(=O)Nc1ccccc1F,37%
19,COc1cc(CNC(=O)C[C@H](C)CCC=C(C)C)ccc1OCc1cn(-c2ccc(Cl)cc2Cl)nn1,81.1%

row,Compound,growth
1,COc1cc(CNC(=O)C[C@H](C)CCC=C(C)C)ccc1OCc1cn(-c2ccc(Br)cc2)nn1,79%
2,N#Cc1c(NC(=O)N2CCOCC2)n(-c2ccc(OC(F)(F)F)cc2)c2cc(F)ccc12,90.1%
3,N#CC1=C(c2cccs2)Nc2c(c(-c3ccccc3)nn2-c2ccccc2)C12C(=O)Nc1ccccc12 (stereo not given),14.8%
4,Nc1nnc(CS(=O)(=O)c2ccccc2)s1,103%
5,Cn1cc(Nc2ncnc(-c3ccc(N4CCCC4)c(C#N)c3)n2)cn1,95.3%
6,NC(=Nc1ccc(OCCCCCCCCn2cnnn2)cc1)c1ccccc1,40%
7,Cc1ccc(C2CC(c3ccc(NC(=S)Nc4ccccc4)cc3)=NN2c2ccc(S(N)(=O)=O)cc2)cc1 (stereo not given),9.1% (active)
8,CN(C)c1nc(NCCNS(=O)(=O)c2ccc(C3=Nc4c(N)nc(N)nc4NC(c4ccc(Cl)cc4)C3)cc2)nc(N2CCOCC2)n1 (stereo not given),37.6%
9,COc1cc(C2CC(c3ccc(F)cc3)=Nc3c(N)nc(N)nc3N2)ccc1Oc1nc(Nc2ccc(F)cc2)nc(N(C)C)n1 (stereo not given),56.4%
10,COc1ccc2[nH]cc(-c3cc(N)n4nc(-c5c[nH]c6ccccc56)cc4n3)c2c1,10.9%
11,COc1ccc(C(=O)/C=C/c2ccc3c(c2)OCCO3)cc1S(N)(=O)=O,84.8%
12,COc1ccc(N=Nc2c(N)nn3c(-c4ccc5c(c4)C=S=C5)ccnc23)cc1,33.9%
13,CN1CCN(C(=O)Oc2cc3c(c4ccccc24)[C@H](CCl)CN3C(=O)c2cc3cc(OCCCN4CCC4)ccc3[nH]2)[C@H]2CSSC[C@H]21,-38.3% (active)
14,COc1ccc(N=Nc2c(N)nn3c(-c4ccc(OC)c(OC)c4)ccnc23)cc1,103%
15,Cc1ccc(C2CC(c3ccc(NC(=O)Nc4ccccc4)cc3)=NN2c2ccc(S(C)(=O)=O)cc2)cc1 (stereo not given),-2.75% (active)
16,Cc1ccc(C(C(=O)NC2CCCCC2)N(Cc2ccccc2Cl)C(=O)c2ccc(CN3CCOCC3)o2)o1 (stereo not given),89%
17,C#CCN(C)CCCOc1ccc(N(CC)C(=O)c2cc(C(C)C)c(O)cc2O)cc1Cl,-7.81% (active)
18,NS(=O)(=O)c1ccc(Nc2nc(SCC(=O)c3ccc(F)cc3)nc3ccccc23)cc1,39.1%
19,CC(C)C[C@H](NC(=O)CNC(=O)C[C@H]1O[C@@H]2OC3(C)CC[C@H]4[C@H](C)CC[C@@H]([C@H]1C)[C@@]24O3)B(O)O,27.3%
